The assay in a line: probe aNOTCH3 binding on compound microarray – biochemical, small-molecule microarray, 635/667 nm fluorescence, primary screen (AID 1120).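 Also: probe is a biotin-tagged antibody raised against NOTCH3 rather than NOTCH3 protein; score merges spot fluorescence near 667 nm with spot signal to noise.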 To be noted: higher = more signal.
In turn, `[N-]=[N+]=Nc1ccccc1[C@@H]1OC(c2ccc(OCCCO)cc2)=N[C@]1(Cc1ccccc1)C(=O)NCC(O)CO` (stereo not given in full) returned a composite z-score of 0.453. `CC1CC/C=C\[C@H]2OC34C=CCN(c5ccc(Cl)cc5)C(=O)[C@H]3N(CCCCCO)C(=O)[C@]4(C)C2C(=O)O1` (stereo not given in full) registered a composite z-score of -0.288. With `C=CCC(OC(C)=O)[C@@H]1[C@@H](N(Cc2cccc3ccccc23)C(=O)c2cccc3ccccc23)c2cc(OCCCO)ccc2N1C(=O)c1ccc(-c2ccccc2)cc1` (stereo not given in full) the figure was 0.122; with `CN1C(=O)C2C=CC(C(O)c3ccccn3)N(N(c3ccccc3)c3ccccc3)C2C1=O` (stereo not given), -0.004; with `CC(C)(C)N1CC=CC23O[C@@H]4C=CCCOC(=O)C4[C@H]2C(=O)N(CCO)[C@@H]3C1=O` (stereo not given in full), -0.13. With `Cc1ccc(S[C@]2(C(=O)NCCCN(C)C)CC(=O)N(C3CCCCC3)[C@@H]2c2ccc(CO)cc2)cc1` the figure was -0.182. `CCOc1cc(C(O)C2C=CC3C(=O)N(c4ccccc4)C(=O)C3N2Nc2ccc(C#N)cc2)ccc1O` (stereo not given): the composite z-score is 0.0638. With `COCCOC(=O)N1C(=O)[C@@]2(c3cc(C#Cc4ccc(OC)cc4)ccc31)[C@H](C(=O)Nc1nc3ccccc3s1)[C@H]1C(=O)O[C@H](c3ccccc3)[C@H](c3ccccc3)N1[C@@H]2c1ccc(OCCO)cc1` the figure was 0.0493.

`O=C1O[C@H](c2ccccc2)[C@H](c2ccccc2)N2[C@H]1[C@@H](C(=O)NC[C@H](O)c1ccccc1)[C@]1(C(=O)Nc3ccc(C#CCCO)cc31)[C@H]2c1ccc(OCCO)cc1` gave a composite z-score of 0.0311. On to `CCC(CC)C(O)C1C=CC2C(=O)N(c3ccccc3)C(=O)C2N1Nc1ccc(C(C)C)cc1` (stereo not given), for which the composite z-score was determined as 0.213. With `C=CCC(OC(C)=O)[C@@H]1[C@@H](N(Cc2cccc3ccccc23)C(=O)Cc2ccc(OC)cc2)c2cc(OCCCO)ccc2N1C(=O)c1ccc2ccccc2n1` (stereo not given in full) the figure was 0.0224; with `C=C(C)c1cc2c(c(CCCCCC)n1)[Si](C(C)C)(C(C)C)OC2`, -0.296; with `COCCOC(=O)N1C(=O)[C@@]2(c3cc(C#CC4=CCCCC4)ccc31)[C@H](c1ccccc1OCCO)N1[C@H](c3ccccc3)[C@H](c3ccccc3)OC(=O)[C@H]1[C@@H]2C(=O)Nc1nc2ccccc2s1`, 0.158. On to `O=C1NC(=O)C2C1C=CC(C(O)c1cccc3ccccc13)N2Nc1ccc(Cl)cc1Cl` (stereo not given), for which the composite z-score was 0.0496. Compound `CN(C)C(=O)[C@@]1(Cc2ccccc2CN=[N+]=[N-])N=C(c2ccc(OCCCO)cc2)O[C@H]1c1ccccc1CN=[N+]=[N-]` showed a composite z-score of 0.602.
